# Reference: PubChem BioAssay AID1851 (National Center for Advancing Translational Sciences (NCATS), 2009)
# “And” between values parts separate entries of the source, which are not always exact repeats. Equal entries are not always repeated. In all, about 16,000 compounds went through this assay and about 2,600 (16%) were called active. Not shown: some 20% with an inconclusive outcome. Only a sample is shown. Unmarked numbers belong to inactive results. The call rests on the fitted dose curve; in most records, active means well fitted curve in the direction sought with a large enough effect; inconclusive means small, poorly fitted or top-dose-only effect, or effect the other way; inactive means no such curve, though single readings can be large or run the other way.
# Target: Cytochrome P450 2D6 (Homo sapiens) (UniProt P10635)
# Assay: Cytochrome panel assay with activity outcomes
# Settings: recombinant CYP, pro-luciferin dealkylation, luminescence, p450-cyp2d6; series mostly up to 57.1 µM
# On the % scale 0 is the no-effect control and ±100 the full control effect.
# Sequence of Cytochrome P450 2D6 (Homo sapiens) (P10635 whole entry, looked up): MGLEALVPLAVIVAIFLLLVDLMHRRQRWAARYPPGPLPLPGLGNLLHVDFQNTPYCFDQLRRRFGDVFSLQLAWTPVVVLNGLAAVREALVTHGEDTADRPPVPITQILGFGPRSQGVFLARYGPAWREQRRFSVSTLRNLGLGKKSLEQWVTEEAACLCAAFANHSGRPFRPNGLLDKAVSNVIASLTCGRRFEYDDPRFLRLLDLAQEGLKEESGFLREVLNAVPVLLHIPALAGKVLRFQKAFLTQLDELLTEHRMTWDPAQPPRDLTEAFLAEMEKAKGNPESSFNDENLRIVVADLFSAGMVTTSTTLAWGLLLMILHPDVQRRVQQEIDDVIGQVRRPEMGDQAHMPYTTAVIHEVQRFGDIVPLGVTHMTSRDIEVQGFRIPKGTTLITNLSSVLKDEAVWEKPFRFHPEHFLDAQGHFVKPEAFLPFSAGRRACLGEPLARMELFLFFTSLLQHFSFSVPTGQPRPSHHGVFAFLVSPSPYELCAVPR
SMILES,"activity, negative = inhibition",AC50
CC(C)CN(CC(C)C)C1=N/C(=C\c2ccco2)C(=O)N1c1ccccc1,,inactive
CC1CSc2nc3sc4c(c3c(=O)n21)CCCC4 (centres undefined),,inactive
CS(=O)(=O)N1CCC[C@@]2(CCN(c3ccccc3)C2)C1,,inactive
CN1CCN(CCc2ccc(Cl)c(Cl)c2)CC1,,12.6 µM (active)
CCCNC(=O)NS(=O)(=O)c1ccc(Cl)cc1,,inactive
O=C(Oc1cccc(Br)c1)c1cccnc1,,inactive
CCn1c(SCC(=O)Nc2ccccc2C(=O)OC)nnc1-c1ccc(N)cc1,,inactive
CCN(CC)c1ccc(NC(=O)c2cnn(CC)c2)cc1,,inactive
C=CCOc1cccc(/C=N/NC(=O)C(=O)NCc2ccco2)c1,,inactive
O=C(c1cnccn1)N1CCC2(CC1)CCN(c1ccccc1)CC2,,inactive
O=C(Cn1ccnc1[N+](=O)[O-])NCCO,,inactive
COc1ccc(-n2nc3cc(C)c(NC(=S)NC(=O)c4ccccc4C)cc3n2)cc1,,inactive
Cc1cc(C)n(C(=O)c2cc3ccccc3c(=O)o2)n1,,inactive
CSc1ccc2nnc(-c3cccc(F)c3)n2n1,,inactive
CC(C)(C)NC(=O)C(=O)N/N=C/c1ccc(Br)cc1,,inactive
COc1ccc(CNc2ccnc(-c3cccnc3)n2)c(OC)c1,,10 µM (active)
COC(=O)C1CSC(C(=O)OC)N1C(=O)Nc1ccccc1 (centres undefined),,inactive
CCN1C(=O)[C@H]2[C@@H]3[C@H](O)[C@H](O)CC(=O)[C@H]3CC[C@H]2C1=O,1.18% [at 11.4 µM] and 0.815% [at 11.4 µM],
O=c1c(-c2cccs2)nc2cncnc2n1-c1ccccc1,,inactive
NS(=O)(=O)c1ccc(NCc2cnc3ccccc3n2)cc1,16.5% [at 11.4 µM],
O=C(O)[C@@H](O)[C@@H](O)[C@@H](O)[C@@H](O)C(=O)O (tested in a mixture with another compound),,inactive
Cc1ccc(S(=O)(=O)O/N=C2/CCCc3occc32)cc1,,inactive
CCCn1c2c(c(O)c(C(=O)NCc3ccccc3)c1=O)CCCC2,,10 µM (active)
CN(C(=O)CN(CCO)CC(=O)N(C)C(C)(C)Cc1ccccc1)C(C)(C)Cc1ccccc1,,3.16 µM (active)
O=C(/C=C/c1ccc(Cl)cc1)NCCSc1ccccc1,,inactive
CCN(CC)CC#CCC(C)(c1ccccc1)c1ccccc1,,0.891 µM (active)

SMILES,"activity, negative = inhibition",AC50
C(=N\n1cnnc1)/c1cccn1-c1ccccc1,,inactive
C=C1C(=O)O[C@@H]2[C@H]3O[C@]3(C)CCC=C(C)CC[C@@H]12,,inactive
Nc1ccc(S(=O)(=O)Nc2ccc(Cl)nn2)cc1,6.78% [at 25.6 µM],
CSc1nc(NC2CCCC2)c([N+](=O)[O-])c(NC2CCCC2)n1,,inactive
O=C(O)CCCCCNC(=O)c1ccccc1Br,,inactive
COc1ncc2nc(C)c(=O)n(CCc3ccccc3)c2n1,,inactive
COc1cccc(-c2nc(NCCN3CCOCC3)c3ccccc3n2)c1,,12.6 µM (active)
CSc1nnc(-c2cc3c(-c4ccccc4)nn(C)c3s2)n1C,,inactive
Cc1cccc(CNc2ccnc(-c3ccccc3Cl)n2)c1,,15.8 µM (active)
O=C(/C=C/c1ccc2c(c1)OCO2)NCCSCc1cccc(Cl)c1,,0.355 µM (active)
O=[N+]([O-])c1ccccc1N=Nc1c(O)[nH]c2ccc(S(=O)(=O)O)cc12,-12.1% [at 11.4 µM],
CC(C)=CCC/C(C)=C/CO/N=C1/[C@H]2O[C@@H]2[C@@H](O)[C@H]2[C@H]1CCn1c(=O)n(-c3ccccc3)c(=O)n12,-3.53% [at 11.4 µM],
Cc1ccc(S(=O)(=O)CCc2nnc(NC(=O)COc3cccc(C)c3)s2)cc1,,inactive
CN(C)CCCc1cc(C(=O)Nc2ccc(-c3ccncc3)cc2)ccc1O,,5.01 µM (active)
N[C@@H](C(=O)O)c1ccc(O)c(C(=O)O)c1,,inactive
COc1ccc(CNc2ncncc2-c2cccnc2)c(OC)c1,,15.8 µM (active)
CN(C)CC[C@H](c1ccc(Br)cc1)c1ccccn1,,15.8 µM (active) and 25.1 µM (active)
C[C@]12C=CC(=O)C=C1CC[C@@H]1[C@H]3C[C@@H](O)[C@](O)(C(=O)CO)[C@@]3(C)C[C@H](O)[C@]12F,4.42% [at 25.6 µM],
C[C@@H](c1ccccc1)N1C(=O)[C@H]2[C@H]3[C@H](O)[C@H](O)C/C(=N/OC[C@@H](O)COCc4ccco4)[C@@H]3CC[C@@H]2C1=O,3.23% [at 11.4 µM],
Fc1cccc(CSc2ncnc3c2ncn3[C@H]2CCCS2)c1,8.45% [at 11.4 µM],
Cc1cc(NC(=O)CCC(=O)N(CC2CCCO2)C(C(=O)NC2CCCC2)c2cccnc2)no1 (centres undefined),,inactive
O=C(O)C1=CCNCC1,,inactive
CN(C)c1ccc(-c2noc(C3CCN(S(=O)(=O)c4cccc(C(=O)O)c4)CC3)n2)cc1,,inactive
COc1cccc(-c2csc(N3CCN(C(=S)Nc4ccccc4)CC3)n2)c1,,inactive
CN1CCN(NC(=O)c2ccccc2F)CC1,,inactive
CN1CC[C@@]2(CCCN(C(=O)c3cc(C(F)(F)F)cc(C(F)(F)F)c3)C2)C1,,inactive
CCc1nnc(SCc2ccc(OC(C)C)cc2)n1N,,inactive
